Inconclusive results are not listed. Unmarked numbers belong to inactive results. Active and inactive are the calls of the source. Calls follow the shape of the full dose curve.
% is scaled to controls: 0 for no effect and ±100 for the full control effect; potency is read from the fitted curve at half-maximal effect.

Chain of Atrial natriuretic peptide receptor 1 (Homo sapiens) (P16066 whole entry, looked up, the tested form may be a part): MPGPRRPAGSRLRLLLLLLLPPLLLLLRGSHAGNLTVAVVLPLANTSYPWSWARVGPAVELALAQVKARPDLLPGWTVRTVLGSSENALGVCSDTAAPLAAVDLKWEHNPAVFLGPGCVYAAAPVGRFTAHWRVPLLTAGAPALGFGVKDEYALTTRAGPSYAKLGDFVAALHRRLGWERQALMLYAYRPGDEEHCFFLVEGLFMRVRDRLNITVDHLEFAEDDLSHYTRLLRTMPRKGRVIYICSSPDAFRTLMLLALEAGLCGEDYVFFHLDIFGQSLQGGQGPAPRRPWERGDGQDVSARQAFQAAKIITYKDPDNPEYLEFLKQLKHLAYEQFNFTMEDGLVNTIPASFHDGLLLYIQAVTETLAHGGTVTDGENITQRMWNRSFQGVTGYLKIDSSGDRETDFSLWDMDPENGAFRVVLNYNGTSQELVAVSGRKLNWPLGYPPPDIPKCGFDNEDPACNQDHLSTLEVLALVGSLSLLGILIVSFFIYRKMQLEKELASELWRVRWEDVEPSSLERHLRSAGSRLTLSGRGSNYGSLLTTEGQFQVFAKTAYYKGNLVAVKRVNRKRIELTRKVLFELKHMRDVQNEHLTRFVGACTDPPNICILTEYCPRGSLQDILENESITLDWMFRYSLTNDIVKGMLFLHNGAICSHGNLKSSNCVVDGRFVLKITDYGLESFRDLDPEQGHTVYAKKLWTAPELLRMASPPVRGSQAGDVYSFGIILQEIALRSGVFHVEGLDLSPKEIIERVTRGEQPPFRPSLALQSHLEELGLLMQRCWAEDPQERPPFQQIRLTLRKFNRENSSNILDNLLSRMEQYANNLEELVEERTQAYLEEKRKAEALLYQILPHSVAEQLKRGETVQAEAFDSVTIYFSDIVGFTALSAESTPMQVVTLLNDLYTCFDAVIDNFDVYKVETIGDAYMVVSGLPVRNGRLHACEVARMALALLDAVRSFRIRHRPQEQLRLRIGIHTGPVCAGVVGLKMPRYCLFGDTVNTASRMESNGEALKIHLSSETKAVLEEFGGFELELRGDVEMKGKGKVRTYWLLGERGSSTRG

The test addresses Atrial natriuretic peptide receptor 1 (Homo sapiens) (UniProt P16066). As to the kind of experiment: Natriuretic polypeptide receptor (hNpr1) antagonism - Pilot screen (AID 1347049). Conditions: hNpr1 cells, antagonist mode cGMP read-out; series mostly up to 57.5 µM; activity change, negative = inhibition: at the top concentration. The method, then: In order to identify small molecular compounds that inhibit the hNpr1 receptor we developed a high-throughput assay to measure inhibition of the guanylate cyclase activity of the receptor. cGMP production was measured using a circular permutated Firefly luciferase (FLuc) enzyme functionally linked to the cGMP binding domain of human phosphodiesterase 5 (GloSensor technology pGS-40F, (Fan, F. et al. 2008). The cGMP-sensor was expressed in human embryonic kidney 293 (HEK-293) cells and FLuc activity was measured after stimulation with hNrp agonist peptide. hNrp agonists activates the receptor's associated guanylyl cyclase (GC) domain producing cGMP which then binds to the GloSensor resulting in FLuc activation, the enzymatic activity of which can be measured as bioluminescence with addition of luciferin substrate.
F. Fan, B. F. Binkowski, B. L. Butler, P. F. Stecha, M. K. Lewis, K. V. Wood, Novel genetically encoded biosensors using firefly luciferase. ACS Chem Biol 3, 346-351 (2008).
This assay was initially piloted by testing with a small diversity library of compounds with known pharmacological activity.
PROTOCOL TABLES (as described by Inglese J, Shamu CE and Guy RK. 2007)
SEQUENCE No. (e.g., 1, 2, 3, etc.); […] (e.g., Cells, Incubation, Reagent, etc.); VALUE and DESCRIPTION.
1. Cells. Seed 1500 HEK293 cGMP-sensor cells expressing hNpr1 per well in 4uL into Greiner 1536-well white/solid bottom high base, tissue culture-treated plates.
2. Incubation. Incubate plated cells at 37C in 5% CO2, 95% RH overnight.
3. Reagent. Add 1uL per well GloSensor reagent from Promega (2% final concentration) or CO2 independent media vehicle control to respective columns of Greiner 1536-well plates.
4. Incubation. Incubate plated cells at room temperature for 2 h, protect from light.
5. Compounds. Library compounds and A-71915 control added at 23 nL per well, transferred by Pin Tool.
6. Incubation. Incubate plated cells for 30 min. at room temperature, protect from light.
7. Detector. GloSensor baseline pre-read luminescence measured using CCD-based camera (Viewlux).
8. Compound. Add 1uL of hNppA peptide to 0.1 nM final concentration to stimulate hNpr1 or CO2 independent media as vehicle control.
9. Incubation. Incubate treated cells at room temperature for 20 min., protect from light.
10. Detector. GloSensor post-hNppA luminescence measured using CCD-based camera (Viewlux).
NOTES (numbers refer to Sequence numbers above)
1. HEK293 cells expressing hNpr1 and GIP/pGS-40F grown to 85-95% confluence (48-72 h) in T175 culture flasks (CO2 independent media supplemented with 10% FBS, 1% Pen/Strep antibiotics and 1 ug/mL puromycin). Trypsinize and harvest cells from T175 culture flasks and filter through 40 um cell strainer. Cells counted with Invitrogen Countess (30,000,000 - 50,000,000 cells/flask). Cells diluted to a final concentration of 375 cells/uL in CO2 independent media and a Millipore multidrop used to dispense 1500 cells per well (4uL/well) into 9 x 1536-well Greiner White/Solid bottom, high base tissue-culture treated (TC) plates and one Aurora 1536-well Black/Clear bottom, low base, TC plate (for visual inspection of cell health throughout the duration of the assay).
2. Cells incubated overnight at ambient temperature, 24 h. at 37C in 95% RH incubator protected from light, covered with metal lid with gas-exchange holes.
3. Prepare GloSensor Reagent (Promega): Reconstitute GloSensor luciferase substrate by adding 8.2mL Hepes buffer to 250mg substrate, mix well, protect from light and stored at -80C. Prepare a fresh 12% GloSensor solution in CO2 independent supplemented plating media (see above). Mix well and store at ambient temperature, protected from light. 1uL 12% GloSensor Luciferase Reagent added (2% final concentration) to respective columns of 9 x 1536-well Greiner plate with BioRaptr, 1uL CO2 independent plating media added to respective columns as vehicle control with BioRaptr.
4. […]
`Cc1ccccc1CNc1ncnc2c1ncn2C1OC(CO)C(O)C1O` (stereo not given): the “activity change, negative = inhibition” value was 4.08%.
On the same count and under the same terms, as for `C=CC(C)=C[C@@]1(C)SC(=O)C(C)=C1O`, the figure is 3.13%; as for `NCCSSCCN`, 4.12%; as for `CCN1/C(=C/C(C)=O)Sc2ccc(OC)cc21`, -1.72%.
The same measure, in the same setting: as for `C[C@@H](NC(=O)/C(C#N)=C/c1ccc(O)c(O)c1)c1ccccc1`, the figure is -0.668%.
On the same count and under the same terms, as for `Nc1nc(Cl)nc2c1ncn2[C@@H]1O[C@H](CO)[C@@H](O)[C@H]1O`, the figure is 22.3%; as for `NCC1OC(O[C@H]2[C@H](O)[C@@H](OC3C(O)C(N)CC(N)C3OC3OC(CO)C(O)C(O)C3N)O[C@@H]2CO)C(N)C(O)C1O` (stereo not given in full), 1.28%.
On to `O=c1[nH]c2cc([N+](=O)[O-])c([N+](=O)[O-])cc2[nH]c1=O`, for which the “activity change, negative = inhibition” value was -7.88%.
Take `C=CC(N)CCC(=O)O` (stereo not given): the “activity change, negative = inhibition” value is 0.0066%.
Still for that read-out and setting: as for `O=C(Nc1cccc(C(=O)Nc2ccc(S(=O)(=O)O)c3cc(S(=O)(=O)O)cc(S(=O)(=O)O)c23)c1)Nc1cccc(C(=O)Nc2ccc(S(=O)(=O)O)c3cc(S(=O)(=O)O)cc(S(=O)(=O)O)c23)c1`, the figure is -1.29%; as for `OC[C@H]1O[C@@H](n2cnc3c(NC4CCCCC4)ncnc32)[C@H](O)[C@@H]1O`, -1.68%.
Take `O=C(O)CNC(=O)C(CS)Cc1ccccc1` (stereo not given): the “activity change, negative = inhibition” value is 5.34%.
Same read-out and setting: as for `CCCCCCCCCCCCCCCCCC(=O)NCC(COP(=O)([O-])OCC[N+](C)(C)C)OCC` (stereo not given), the figure is -4.73%.
The same measure, in the same setting: as for `Nc1ncnc2c1ncn2[C@@H]1O[C@H](COP(=O)(O)CP(=O)(O)OP(=O)(O)O)[C@@H](O)[C@H]1O`, the figure is -8.11%; as for `CC[C@@H](C)[C@H]1O[C@]2(CC[C@H]1C)C[C@@H]1C[C@@H](CC=C(C)[C@@H](O[C@H]3C[C@H](OC)[C@@H](O[C@H]4C[C@H](OC)[C@@H](O)[C@H](C)O4)[C@H](C)O3)[C@@H](C)C=CC=C3CO[C@@H]4[C@H](O)C(C)=C[C@@H](C(=O)O1)[C@]34O)O2`, -20.2%.
The same measure, in the same setting: as for `Fc1cccc(/C=N/N=C/c2cccc(F)c2)c1`, the figure is -27.2%.
For `O=C1/C(=C/c2ccsc2)CC/C1=C\c1cccs1`, the Potency was 6.01 µM (active).
On to `CN1C2CCC1CC(OC(=O)C(O)c1ccccc1)C2` (stereo not given), for which the “activity change, negative = inhibition” value was -0.309%.
On the same count and under the same terms, as for `C[N+](C)(C)CCOP(=O)(O)OP(=O)([O-])OC[C@H]1O[C@@H](n2ccc(N)nc2=O)[C@H](O)[C@@H]1O`, the figure is 3.64%; as for `O=c1[nH]c2cc(Cl)c(Cl)cc2[nH]c1=O`, -4.61%.
The same measure, in the same setting: as for `OC[C@H]1O[C@@H](n2cnc3c(Nc4ccccc4)ncnc32)[C@H](O)[C@@H]1O`, the figure is 13.8%; as for `C[N+]1(C)CCC(OC(=O)C(c2ccccc2)c2ccccc2)CC1`, 7.3%.
Same read-out and setting: as for `N#C/C(=C\c1c[nH]c2ccccc12)C(=O)c1ccc(O)c(O)c1`, the figure is -3.37%.
Regarding `NC(=O)C(=O)O`, the “activity change, negative = inhibition” value is 13.4%.
The same measure, in the same setting: as for `CC(C)Cc1ccc([C@H](C)C(=O)O)cc1`, the figure is 1.09%.
Turning to `Nc1nc(SCc2ccc([N+](=O)[O-])cc2)c2ncn([C@@H]3O[C@H](CO)[C@@H](O)[C@H]3O)c2n1`, the “activity change, negative = inhibition” value was 4.57%.
The same measure, in the same setting: as for `Nc1ncnc2c1ncn2[C@@H]1O[C@H](COP(=O)(O)OP(=O)(O)OP(=O)(O)OP(=O)(O)OC[C@@H]2O[C@H](n3cnc4c(N)ncnc43)[C@@H](O)[C@H]2O)[C@@H](O)[C@H]1O`, the figure is 13.7%; as for `CSc1nc(N)c2ncn([C@@H]3O[C@H](COP(=O)(O)OP(=O)(O)OP(=O)(O)O)[C@@H](O)[C@H]3O)c2n1`, 5.88%.
Same read-out and setting: as for `COC1=C(OC)C(=O)c2ccccc2C1=O`, the figure is -7.27%.
For `O=C(O)c1cc(=O)c2c(Cl)cc(Cl)cc2[nH]1`, the “activity change, negative = inhibition” value is -3.2%.
The same measure, in the same setting: as for `c1cnc2c(c1)ccc1cccnc12`, the figure is -1.15%; as for `NC(=S)c1ccc[n+]([C@@H]2O[C@@H](COP(=O)([O-])OP(=O)(O)OC[C@H]3O[C@@H](n4cnc5c(N)ncnc54)[C@H](OP(=O)(O)O)[C@@H]3O)C(O)C2O)c1` (stereo not given in full), 5.77%; as for `CN1CCc2cc(O)c(O)cc2C(c2ccccc2)C1` (stereo not given), 25.7%.
The same measure, in the same setting: as for `CCCCCCCC/C=C\CCCCCCCC(=O)NCCO`, the figure is 0.781%.
Turning to `CC(C)(C)c1ccc(S(=O)(=O)/C=C/C#N)cc1`, the Potency is 12 µM (active).
`CC(N)C(=O)OC(C)(C)Cc1ccc(Cl)cc1` (stereo not given): the “activity change, negative = inhibition” value is 7.24%.
Turning to `NCCCCCCCCCCN`, the “activity change, negative = inhibition” value was -1.58%.
On the same count and under the same terms, as for `CC(C)NCC(O)COc1cccc2ccccc12` (stereo not given), the figure is 10.6%; as for `OCC1O[C@H]([S-])[C@H](O)[C@@H](O)[C@@H]1O.[Au+]` (stereo not given in full), 12.3%.
On the same count and under the same terms, as for `COc1cccc(OC)c1OCCNCC1COc2ccccc2O1` (stereo not given), the figure is 8.6%.

The values are drawn from PubChem BioAssay (NCATS).
